Results published in PubChem BioAssay (Tox21).
Where “and” joins values, the source holds several entries; their conditions need not be identical. Equal values may be shown once. Results filed as inconclusive are left out. More than one record can exist for a structure, and the calls need not agree. Calls of active or inactive are those of the source. Unless noted, the call rests on the fitted dose curve; in most records, active means well fitted curve in the direction sought with a large enough effect in the repeat runs; inconclusive means weak or mixed curves; inactive means no such curve, though single readings can be large; an effect the other way counts as inactive or inconclusive.

What was measured:
[1] = target: Acetylcholinesterase (Homo sapiens) (UniProt P22303); assay: Acetylcholinesterase (AChE) small molecule antagonists: colormetric cell-based qHTS assay (AID 1347395; calls by dose curve; further: nearly all actives have a fitted effect of over 30% in size; further: potency means the concentration at half of the fitted maximal effect)
Sequence of Acetylcholinesterase (Homo sapiens) (P22303 whole entry, looked up): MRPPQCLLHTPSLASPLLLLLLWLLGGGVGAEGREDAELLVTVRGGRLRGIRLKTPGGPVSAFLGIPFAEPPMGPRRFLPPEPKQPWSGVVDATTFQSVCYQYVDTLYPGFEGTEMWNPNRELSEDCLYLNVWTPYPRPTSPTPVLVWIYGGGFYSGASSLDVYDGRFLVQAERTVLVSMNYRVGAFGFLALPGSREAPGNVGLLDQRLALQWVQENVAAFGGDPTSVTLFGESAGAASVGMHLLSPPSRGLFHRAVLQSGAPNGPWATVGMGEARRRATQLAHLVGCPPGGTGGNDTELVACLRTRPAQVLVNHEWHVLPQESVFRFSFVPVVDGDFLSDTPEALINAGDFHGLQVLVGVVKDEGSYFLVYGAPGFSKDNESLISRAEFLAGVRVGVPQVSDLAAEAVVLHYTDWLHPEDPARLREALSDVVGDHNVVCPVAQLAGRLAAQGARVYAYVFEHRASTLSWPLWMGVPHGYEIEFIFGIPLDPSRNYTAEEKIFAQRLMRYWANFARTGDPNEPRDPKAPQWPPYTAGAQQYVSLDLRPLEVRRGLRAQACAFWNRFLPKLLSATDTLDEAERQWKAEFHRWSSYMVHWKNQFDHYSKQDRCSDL
Method in brief: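 Endogenous AChE of human neuroblastoma SH-SY5Y cells was measured with an Ellman-type DTNB/acetylthiocholine mix. Compound pretreatment lasted 30 min at 37 C; substrate reaction ran 90 min at 37 C.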

[2] = target: Acetylcholinesterase (Homo sapiens) (UniProt P22303); assay: Acetylcholinesterase (AChE) small molecule antagonists: fluorescence cell-based qHTS assay (AID 1347398; calls by dose curve; further: nearly all actives have a fitted effect of over 50% in size; further: potency means the concentration at half of the fitted maximal effect); details: Potency: AChE activity
Method in brief: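 SH-SY5Y cells (2000/well), attached overnight, incubated with compound 30 min at 37 C. Acetylthiocholine plus Thiolite Green then added for 40 min at room temperature. Thiocholine fluorescence (Ex/Em 490/520 nm) reports cellular AChE activity.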

[3] = target: Acetylcholinesterase (Homo sapiens) (UniProt P22303); assay: Acetylcholinesterase (AChE) small molecule antagonists: enzyme-based qHTS assay with human liver microsomes (AID 1347399; calls by dose curve; further: nearly all actives have a fitted effect of over 60% in size; further: potency means the concentration at half of the fitted maximal effect); details: Potency: qHTS inhibition
Method in brief: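 Recombinant human AChE (50 mU/mL in the enzyme mix) and human liver microsomes (0.25 mg/mL final) were preincubated with compound and NADPH (0.25 mg/mL final) for 30 min at 37 C. Acetylthiocholine/DTNB was then added; thiocholine was read colorimetrically after 10 min at room temperature.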

[4] = target: Cytochrome P450 2D6 (Homo sapiens) (UniProt P10635); assay: Cytochrome P450 Family 2 Subfamily D Member 6 (CYP2D6) small molecule antagonists: luciferase reporter qHTS assay (AID 1671196); further: nearly all actives have a fitted effect of over 50% in size; further: potency means the concentration at half of the fitted maximal effect
Sequence of Cytochrome P450 2D6 (Homo sapiens) (P10635 whole entry, looked up): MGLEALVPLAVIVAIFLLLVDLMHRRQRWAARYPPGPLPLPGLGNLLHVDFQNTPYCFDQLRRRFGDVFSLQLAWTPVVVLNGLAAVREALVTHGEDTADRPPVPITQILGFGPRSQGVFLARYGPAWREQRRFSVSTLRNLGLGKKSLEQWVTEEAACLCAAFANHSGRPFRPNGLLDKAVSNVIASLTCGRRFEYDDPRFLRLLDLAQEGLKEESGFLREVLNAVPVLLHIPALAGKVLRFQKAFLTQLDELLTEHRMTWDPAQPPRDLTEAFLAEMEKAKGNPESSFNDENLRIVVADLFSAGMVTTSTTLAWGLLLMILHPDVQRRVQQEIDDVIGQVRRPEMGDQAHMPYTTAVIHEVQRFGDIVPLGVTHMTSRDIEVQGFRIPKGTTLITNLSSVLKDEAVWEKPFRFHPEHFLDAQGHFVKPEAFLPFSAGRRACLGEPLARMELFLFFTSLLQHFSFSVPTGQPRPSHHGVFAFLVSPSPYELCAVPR
Method in brief: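 Cell-free P450-Glo system: CYP2D6 with proluciferin substrate was pre-incubated with compound for 10 min, then reacted with NADPH regeneration for 1 h at room temperature. Luciferin product was detected after 20 min, and data were reported as relative luminescence units.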

[5] = target: Cytochrome P450 2C19 (Homo sapiens) (UniProt P33261); assay: Cytochrome P450 Family 2 Subfamily C Member 19 (CYP2C19) small molecule antagonists: luciferase reporter qHTS assay (AID 1671197); further: nearly all actives have a fitted effect of over 65% in size; further: potency means the concentration at half of the fitted maximal effect
Sequence of Cytochrome P450 2C19 (Homo sapiens) (P33261 whole entry, looked up): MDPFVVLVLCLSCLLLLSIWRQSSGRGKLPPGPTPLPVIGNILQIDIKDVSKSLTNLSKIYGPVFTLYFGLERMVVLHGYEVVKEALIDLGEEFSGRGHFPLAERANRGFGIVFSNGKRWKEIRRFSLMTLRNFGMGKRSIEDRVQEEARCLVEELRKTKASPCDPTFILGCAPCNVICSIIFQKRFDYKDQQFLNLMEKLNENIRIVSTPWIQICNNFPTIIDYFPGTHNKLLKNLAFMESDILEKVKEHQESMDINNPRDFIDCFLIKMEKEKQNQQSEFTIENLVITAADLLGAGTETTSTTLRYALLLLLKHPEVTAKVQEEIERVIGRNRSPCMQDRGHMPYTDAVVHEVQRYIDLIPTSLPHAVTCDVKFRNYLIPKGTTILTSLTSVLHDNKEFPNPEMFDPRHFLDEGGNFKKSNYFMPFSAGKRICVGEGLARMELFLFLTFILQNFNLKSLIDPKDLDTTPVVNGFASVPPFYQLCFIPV
Method in brief: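 Quantitative high-throughput screen of the Tox21 library using CYP2C19 with proluciferin substrate. Reaction: NADPH regeneration, 37C, 1 h, after 10 min compound preincubation at room temperature. Readout: luminescence.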

[6] = target: Cytochrome P450 2C9 (Homo sapiens) (UniProt P11712); assay: Cytochrome P450 Family 2 Subfamily C Member 9 (CYP2C9) small molecule antagonists: luciferase reporter qHTS assay (AID 1671198); further: nearly all actives have a fitted effect of over 50% in size; further: potency means the concentration at half of the fitted maximal effect
Sequence of Cytochrome P450 2C9 (Homo sapiens) (P11712 whole entry, looked up): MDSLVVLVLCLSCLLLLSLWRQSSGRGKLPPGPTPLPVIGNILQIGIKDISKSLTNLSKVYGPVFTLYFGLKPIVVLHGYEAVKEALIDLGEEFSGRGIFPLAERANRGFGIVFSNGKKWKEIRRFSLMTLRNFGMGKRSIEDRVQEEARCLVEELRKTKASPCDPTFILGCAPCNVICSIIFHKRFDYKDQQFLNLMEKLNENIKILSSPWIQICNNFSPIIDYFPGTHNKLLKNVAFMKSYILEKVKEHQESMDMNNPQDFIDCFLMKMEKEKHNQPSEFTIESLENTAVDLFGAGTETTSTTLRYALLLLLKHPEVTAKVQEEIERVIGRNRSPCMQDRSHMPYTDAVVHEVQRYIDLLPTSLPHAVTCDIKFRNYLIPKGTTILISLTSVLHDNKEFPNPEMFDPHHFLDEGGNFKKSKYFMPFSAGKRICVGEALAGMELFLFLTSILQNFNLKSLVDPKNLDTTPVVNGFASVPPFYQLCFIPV
Method in brief: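 P450-Glo proluciferin substrate with CYP2C9 enzyme; 10 min RT preincubation, then NADPH regeneration 1 h at 37C; luciferin detection reagent 20 min RT, luminescence in relative luminescence units.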

[7] = target: Cytochrome P450 1A2 (Homo sapiens) (UniProt P05177); assay: Cytochrome P450 Family 1 Subfamily A Member 2 (CYP1A2) small molecule antagonists: luciferase reporter qHTS assay (AID 1671199); further: nearly all actives have a fitted effect of over 50% in size; further: potency means the concentration at half of the fitted maximal effect
Sequence of Cytochrome P450 1A2 (Homo sapiens) (P05177 whole entry, looked up): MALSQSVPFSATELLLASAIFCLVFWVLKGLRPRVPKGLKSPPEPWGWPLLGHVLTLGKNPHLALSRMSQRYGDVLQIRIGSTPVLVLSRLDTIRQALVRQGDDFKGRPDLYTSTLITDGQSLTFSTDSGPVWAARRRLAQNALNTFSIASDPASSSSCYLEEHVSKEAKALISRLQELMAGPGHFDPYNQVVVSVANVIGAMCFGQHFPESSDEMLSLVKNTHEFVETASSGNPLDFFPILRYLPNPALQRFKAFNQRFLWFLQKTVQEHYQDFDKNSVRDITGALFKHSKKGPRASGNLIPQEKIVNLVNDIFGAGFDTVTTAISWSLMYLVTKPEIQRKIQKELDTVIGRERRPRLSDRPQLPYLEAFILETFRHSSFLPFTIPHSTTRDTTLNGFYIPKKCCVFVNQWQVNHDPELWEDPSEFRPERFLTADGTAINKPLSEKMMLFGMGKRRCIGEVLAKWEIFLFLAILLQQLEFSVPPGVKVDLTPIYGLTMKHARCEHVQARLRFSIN
Method in brief: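 P450-Glo CYP1A2 enzyme–proluciferin substrate mix with compound 10 min at room temperature, then NADPH regeneration 1 h at room temperature. Luciferin detection reagent added, luminescence read after 20 min; furafylline positive control.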

[8] = target: Voltage-gated inwardly rectifying potassium channel KCNH2 (Homo sapiens) (UniProt Q12809); assay: Human Ether-a-go-go-Related Gene (hERG) channel small molecule antagonists: fluorescence cell-based qHTS assay (AID 1671200)
Sequence of Voltage-gated inwardly rectifying potassium channel KCNH2 (Homo sapiens) (Q12809 whole entry, looked up): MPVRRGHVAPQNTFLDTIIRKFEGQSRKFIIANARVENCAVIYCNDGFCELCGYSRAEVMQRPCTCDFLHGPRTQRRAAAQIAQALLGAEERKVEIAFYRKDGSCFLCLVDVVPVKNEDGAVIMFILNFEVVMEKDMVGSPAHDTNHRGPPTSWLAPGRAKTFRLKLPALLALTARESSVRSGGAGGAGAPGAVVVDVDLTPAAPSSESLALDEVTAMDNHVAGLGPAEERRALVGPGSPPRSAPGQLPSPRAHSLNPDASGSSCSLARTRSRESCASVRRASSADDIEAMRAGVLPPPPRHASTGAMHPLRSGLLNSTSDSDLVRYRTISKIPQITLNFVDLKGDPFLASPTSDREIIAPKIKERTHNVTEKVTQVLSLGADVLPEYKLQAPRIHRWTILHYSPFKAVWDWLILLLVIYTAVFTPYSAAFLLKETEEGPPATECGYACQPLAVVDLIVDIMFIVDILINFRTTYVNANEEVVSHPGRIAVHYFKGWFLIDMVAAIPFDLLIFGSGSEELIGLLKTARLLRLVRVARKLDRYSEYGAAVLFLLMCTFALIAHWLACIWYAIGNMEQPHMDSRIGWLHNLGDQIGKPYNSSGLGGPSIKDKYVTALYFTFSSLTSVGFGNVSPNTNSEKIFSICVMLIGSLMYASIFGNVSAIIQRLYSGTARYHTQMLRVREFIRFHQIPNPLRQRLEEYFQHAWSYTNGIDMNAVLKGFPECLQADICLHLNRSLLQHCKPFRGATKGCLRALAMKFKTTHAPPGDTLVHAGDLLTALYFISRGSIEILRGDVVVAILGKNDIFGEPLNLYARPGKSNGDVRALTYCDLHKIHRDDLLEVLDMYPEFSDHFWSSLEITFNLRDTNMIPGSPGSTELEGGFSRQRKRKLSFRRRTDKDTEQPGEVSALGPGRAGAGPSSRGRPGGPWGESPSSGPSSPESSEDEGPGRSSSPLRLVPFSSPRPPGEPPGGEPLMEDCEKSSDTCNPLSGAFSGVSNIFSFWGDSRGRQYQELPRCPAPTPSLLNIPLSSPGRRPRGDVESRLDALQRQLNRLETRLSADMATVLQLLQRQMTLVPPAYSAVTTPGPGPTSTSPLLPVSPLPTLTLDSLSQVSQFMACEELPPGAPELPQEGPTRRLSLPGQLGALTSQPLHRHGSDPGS
Method in brief: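 Quantitative HTS in hERG-U2OS cells: thallium entry through the channel reports activity, read as continuous 480/540 nm fluorescence over 2 min after stimulus addition.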

[9] = target: Cytochrome P450 3A4 (Homo sapiens) (UniProt P08684); assay: Cytochrome P450 Family 3 Subfamily A Member 4 (CYP3A4) small molecule antagonists: luciferase reporter qHTS assay (AID 1671201); further: nearly all actives have a fitted effect of over 50% in size; further: potency means the concentration at half of the fitted maximal effect
Sequence of Cytochrome P450 3A4 (Homo sapiens) (P08684 whole entry, looked up): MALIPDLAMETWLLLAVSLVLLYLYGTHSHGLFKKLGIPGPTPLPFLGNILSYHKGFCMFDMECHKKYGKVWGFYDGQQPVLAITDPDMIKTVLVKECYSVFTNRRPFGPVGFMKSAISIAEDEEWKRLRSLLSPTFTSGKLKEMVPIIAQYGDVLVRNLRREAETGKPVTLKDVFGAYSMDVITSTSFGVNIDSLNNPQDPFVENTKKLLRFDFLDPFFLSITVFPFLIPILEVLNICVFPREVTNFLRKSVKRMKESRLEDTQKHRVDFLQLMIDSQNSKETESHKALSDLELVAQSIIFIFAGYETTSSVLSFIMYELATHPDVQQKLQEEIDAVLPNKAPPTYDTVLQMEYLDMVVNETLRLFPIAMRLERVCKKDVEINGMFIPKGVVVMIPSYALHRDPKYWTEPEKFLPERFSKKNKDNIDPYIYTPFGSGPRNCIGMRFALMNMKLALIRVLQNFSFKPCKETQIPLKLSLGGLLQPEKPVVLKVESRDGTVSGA
Method in brief: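 Inhibition of CYP3A4 is measured as loss of light: the enzyme converts a proluciferin substrate to luciferin, detected luminescently. Reaction ran 1 h at room temperature with NADPH regeneration after a 10 min compound preincubation.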

Measured: Potency

CCNc1nc(Cl)nc(NC(C)C)n1
active: [7] 24.9 µM and 22.4 µM
inactive: all other assays above

OCCCCO
inactive: [8]

ClCCOCCCl
inactive: all assays above

Nc1ccc(N)cc1
active: [4] 39.9 µM | [5] 34.7 µM [middle of 4 runs] | [6] 11.3 µM and 28.3 µM and 8.71 µM
inactive: [8]

CNCC(O)c1ccc(O)cc1 (centres undefined)
70.9 µM (active) and inactive: [5]
active: [4] 39.9 µM
inactive: all other assays above

CCCCC(CC)C(=O)Cl (centres undefined)
inactive and 63.3 µM (active): [7]
inactive: all other assays above

CNC(=O)O/N=C/C(C)(C)SC
inactive: [4] | [7] | [8]
40.3 µM (active) and inactive: [5]

O=[N+]([O-])c1ccc(Cl)c(Cl)c1
inactive and 22.4 µM (active): [7]
71.1 µM (active) and inactive: [5]
not listed: [6] | [9]
inactive: all other assays above

CN(C)CCC#N
inactive: all assays above

CCOP(=S)(OCC)Oc1ccc([N+](=O)[O-])cc1
active: [1] 64.1 µM and 13.8 µM | [2] 71.9 µM and 15.5 µM | [3] 905 nM and 616 nM | [5] 128 nM and 109 nM | [6] 1.61 µM and 976 nM | [7] 1.02 µM and 976 nM | [9] 2.27 µM and 2.75 µM

Cc1ccc(N)cc1
inactive: [8] | [9]
active: [4] 5.06 µM and 25.2 µM | [5] 35.8 µM and 38.6 µM and 31.7 µM | [6] 40.2 µM | [7] 28.4 µM and 30.6 µM and 25.2 µM
